PriA SSB inh = blocks PriA binding to SSB C-terminal tail | 430,000 tested, 0.6% active | inhibition, % at 33 µM | AlphaScreen SSBct-PriA binding, biotinylated peptide; in the data active = inhibition mostly above about 37%, no sharp cut-off; inactive = mostly below about 20%;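 also: plate controls were negative control peptide for no effect and reference peptide for full effect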
SARS 3CLpro inh = SARS-CoV 3CLpro protease inhibition; P0C6X7; recombinant SARS-CoV 3CLpro, quenched FRET peptide cleavage; inhibition, % at 6 µM; 290,000 tested, 0.14% active; AID 1706; in the data active = inhibition above about 12%
MazEF act = activators of E. coli MazEF toxin-antitoxin RNase. 350,000 tested, 0.32% active. P0AE70. activation, % at 20 µM. AID 504720. FAM/BHQ RNA-DNA oligo cleavage fluorescence, 5 h; in the data active = activation above about 50%
Target sequence (P0AE70 whole entry, looked up): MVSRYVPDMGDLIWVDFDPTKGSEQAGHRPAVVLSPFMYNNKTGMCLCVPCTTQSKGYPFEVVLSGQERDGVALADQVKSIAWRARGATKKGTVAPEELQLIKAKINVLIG
Y pestis TopoI = Y. pestis Topo-I inhibition via cleavage products; Y. pestis Topo-I cleavage product accumulation, plate reader; activity, % at 10 µM; 360,000 tested, 0.064% active; AID 504884; in the data active = activity above about 50%, passing the limit was not always enough
* hit, by the source's call; i = inactive; · = no result given; + = active, no number; ! = not confirmed by another sample. An excerpt weighted towards active compounds, which were near 0.9% of everything screened.

SMILES	PriA SSB inh	SARS 3CLpro inh	MazEF act	Y pestis TopoI
OCc1ccc(-c2nn(Cc3ccccc3)c3ccccc23)o1	41*	·	8	17
N#C/C(=C\c1ccc(-c2ccc(F)cc2)o1)C(=O)Nc1nc(-c2cccs2)cs1	-1	2	128*	-13
O=C(COc1ccccc1F)Nc1cccc(-c2nc3ccccc3o2)c1	-9	·	·	·
O=[N+]([O-])c1ccc(N2CCCCC2)cc1[N+](=O)[O-]	73*	·	·	·
O=C(Cn1cncn1)Nc1cc(-n2ccc3ccccc32)ncn1	-40	·	·	·
COc1ccc(NC(=S)c2ccc3ccccc3n2)cc1	44*	-2	4	3
C[C@](O)(CNC(=O)c1ccccc1)c1ccc2c(c1)OCO2	-13	·	·	·
O=C(NCCN1CCOCC1)c1ccc(Cl)c(S(=O)(=O)N2CCCCCC2)c1	-3	2	-2	1
Oc1cc(Nc2cccnc2)cc2cccnc12	89*	·	8	6
CC(C)(C)C(=O)NC(Nc1cccc2cccnc12)C(Cl)(Cl)Cl (configuration not stated)	87*	5	-6	1
CCc1nc(C)cn1S(=O)(=O)c1cc(OC)c(Br)cc1OC	3	·	·	·
COc1ccc(Cl)cc1NC(=O)NCc1nccc(N(C)C)n1	1	·	·	·
CCCN1CCCc2cc(CCNS(=O)(=O)c3ccc(CC)s3)ccc21	60*	·	·	·
Cc1ccc(-n2c(Cc3cccn3C)nnc2SCC(=O)Nc2ccc3c(c2)OCCO3)cc1	16	·	·	·
O=C(CSc1nc2cc(Cl)c(Cl)cc2[nH]1)c1ccc2c(c1)OCO2	6	1	51*	-2
N#CC1=C(N)Oc2c(ccc3ccccc23)C1c1cccs1 (configuration not stated)	-7	0	59*	·
O=S(=O)(c1ccc(F)cc1)N1CCN(c2ccc(-c3cccs3)nn2)CC1	0	·	·	·
c1ccc(-c2nc(NCC3CCCO3)c3ccccc3n2)nc1 (configuration not stated)	89*	4	-10	31
Cc1nc(-c2ccccn2)n[nH]1	99*!	·	·	·
CN1/C(=C\C(=S)NC(=O)c2ccccc2Cl)C(C)(C)c2ccccc21	17	-4	10	6
CC(O)(CNC(=O)C(=O)Nc1cc2c3c(c1)CC(=O)N3CCC2)c1cc2ccccc2s1 (configuration not stated)	12	·	·	·
CCOC(=O)c1c(/N=C/C2C(=O)NC(=O)NC2=O)sc2c1CCC2	·	5	123*	1
CCCNC(=O)Cn1c(=CC(=O)C(C)(C)C)sc(=Cc2ccc(-c3cccc([N+](=O)[O-])c3)o2)c1=O	-2	·	·	·
Cc1nc(C)c(C(=O)Nc2nc(-c3ccccn3)cs2)s1	157*	·	·	·
Fc1ccc(/C=N/NC2=Nc3cccc4cccc2c34)cc1	·	3	110*	-3
SMILES	PriA SSB inh	SARS 3CLpro inh	MazEF act	Y pestis TopoI
COC(=O)C(C#N)=C1C=Cc2ccccc2N1	-14	·	·	·
O=C(c1cc([N+](=O)[O-])ccc1Cl)N1c2ccccc2Sc2ccccc21	62*	6	-8	9
COc1cnc(-c2ccccn2)nc1N(C)c1ccccc1	98*	2	5	4
O=S1(=O)N=C(N/N=C/c2ccccn2)c2ccccc21	·	-2	-1	3
Cc1cc(N2CCc3ccccc3C2)c(F)cc1[N+](=O)[O-]	60	·	·	·
CCOC(=O)c1c(C)n(Cc2ccccc2)c2ccc(OCC(O)Cn3nc(C)cc3C)cc12 (configuration not stated)	25	1	-6	31
Nc1c(C(=O)NC2CCCC2)sc2nc(-c3cccs3)ccc12	-10	3	52*	-12
O=C(Nc1nc(-c2ccccn2)cs1)c1ccccc1Cl	100*	·	·	·
CN(C)c1ccc(-c2cc(O)c3ncccc3c2)cc1	43	·	4	-8
Cc1c(C=NNC(=O)c2ccc(O)cc2)c2ccccn2c1C(=O)c1ccc(F)cc1	-14	·	·	·
CCc1cc(C(=O)Nc2nc(-c3ccccn3)cs2)sc1C	2	·	-5	-14
CC1CN(S(=O)(=O)c2cccc(-c3csc(-c4ccccc4)n3)c2)CC(C)O1 (configuration not stated)	-10	1	70*	29
CCOc1ccccc1C(=O)N1CCN(C(=O)C2CC2c2ccc3c(c2)OCO3)CC1 (configuration not stated)	4	·	·	·
O=C(Nc1nc(-c2ccc(Cl)s2)cs1)c1cc(Cl)sc1Cl	-6	·	·	·
COc1cccc(NC(=O)NCCn2cncc(C)c2=O)c1OC	9	·	·	·
c1ccc(CNCCN2CCNCC2)nc1	38*	1	7	9
Cc1noc(C)c1C(=O)N1CCN(c2ccc(-c3noc(C(C)C)n3)cn2)CC1	14	·	·	·
COc1cc(C=NN=C2NC(=O)C(CC(=O)O)S2)ccc1OCc1ccc(Cl)cc1 (configuration not stated)	4	·	·	·
CCC(C)Nc1nc2c(c(=O)n(C)c(=O)n2C)n1Cc1ccc(Cl)cc1 (configuration not stated)	104*	·	1	9
O=C(Nc1nnc(Cc2cccs2)o1)c1ccc(Cl)s1	35*	·	·	·
Cc1ccc(NC(=O)CCC(=O)NN=Cc2cccs2)cc1C	-12	·	·	·
Cc1ccccc1NC(=O)C1c2cccc[n+]2CC(=O)N1c1c(C)cccc1C (configuration not stated)	7	-3	63*	-2

Screens (PubChem)
